The text below walks through data of ChEMBL document CHEMBL3433997, “St. Jude Leishmania screening dataset” (2016).

Molecules are shown by their SMILES.

What all share (type): functional
The target in experiment [1] is Solute carrier family 2, facilitated glucose transporter member 1 (Homo sapiens) (UniProt P11166). Description: ST_JUDE_LEISH: Cytotoxicity at 2uM final concentration against transgenic Leishmania Mexicana promastigotes LmGLUT1 that are glucose transport deficient and complemented with the human glucose transporter GLUT1. Activity is measured by DNA content using SYBR green in vitro.

Experiment [2] has as its target Hexose transporter 1 (Plasmodium falciparum) (UniProt O97467). Description: ST_JUDE_LEISH: Cytotoxicity at 2uM final concentration against transgenic Leishmania Mexicana promastigotes LmPfHT that are glucose transport deficient and complemented with the Plasmodium falciparum hexose transporter. Activity is measured by DNA content using SYBR green in vitro.
Experiment [3] concerns the target Glucose transporter (Leishmania mexicana) (UniProt O61059). Description: ST_JUDE_LEISH: Cytotoxicity at 2uM final concentration against transgenic Leishmania Mexicana promastigotes LmGT2 that are glucose transport deficient and complemented with the L. Mexicana glucose transporter 2. Activity is measured by DNA content using SYBR green in vitro.

Chain of Solute carrier family 2, facilitated glucose transporter member 1 (Homo sapiens) (P11166 whole entry): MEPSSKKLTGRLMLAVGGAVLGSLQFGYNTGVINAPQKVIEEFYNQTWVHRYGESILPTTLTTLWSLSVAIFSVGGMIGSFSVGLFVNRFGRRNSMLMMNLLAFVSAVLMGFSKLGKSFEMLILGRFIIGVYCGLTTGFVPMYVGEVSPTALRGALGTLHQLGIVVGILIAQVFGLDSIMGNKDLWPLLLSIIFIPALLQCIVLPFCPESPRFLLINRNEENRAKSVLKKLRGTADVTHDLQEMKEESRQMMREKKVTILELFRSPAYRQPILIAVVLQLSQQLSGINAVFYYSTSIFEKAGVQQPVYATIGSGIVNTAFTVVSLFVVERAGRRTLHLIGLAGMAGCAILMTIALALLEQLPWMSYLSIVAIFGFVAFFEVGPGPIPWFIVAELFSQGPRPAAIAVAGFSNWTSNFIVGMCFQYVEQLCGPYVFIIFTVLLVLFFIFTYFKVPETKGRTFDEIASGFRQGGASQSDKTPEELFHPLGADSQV

For `Cc1cc(OCCCN2CCC(NS(=O)(=O)c3ccc(C(F)(F)F)cc3)CC2)c2ccccc2n1`, the figures for the inhibition in experiment [1], in experiment [2] and in experiment [3] were 1.59%, 0.36% and 0.63%, respectively.

`FC(F)(F)c1ccc(-c2cncc(-c3ccc(C(F)(F)F)cc3)n2)cc1`: the figures for the inhibition in experiment [1], in experiment [2] and in experiment [3] were -1.94%, -1.14% and -1.64%, respectively.

`CCN(CC)CCN1C(=O)c2oc3ccc(Cl)cc3c(=O)c2C1c1ccc(SC)cc1` (stereo not drawn): the inhibition (in general, the drop in the measured response relative to a control, in per cent) in experiment [1] was -3.16%; in experiment [2], -2.27%; in experiment [3] it was 8.97%.

Take `N=C1SC(=Cc2cn[nH]c2-c2ccc(F)cc2)C(=O)N1c1nccs1`: the inhibition was 0.88% in experiment [1], 2.1% in experiment [2] and 1.17% in experiment [3].

As for `NC(=O)C1Cc2ccccc2CN1CC(=O)Nc1ccccc1Sc1ccccc1` (stereo not drawn), the inhibition in experiment [1] was determined as 2.73%; in experiment [2], 2.07%; in experiment [3], 2.18%.

Take `COC(=O)CNC(c1ccccc1)c1cc(Br)ccc1NC(=O)c1ccccc1Br` (stereo not drawn): the inhibition was 7.18% in experiment [1], 16.3% in experiment [2] and 5.19% in experiment [3].

Take `Cc1ccc(-n2c(=O)c3c(n4c(SC(C)C)nnc24)-c2ccccc2CC32CCCCC2)cc1`: the inhibition in experiment [1] worked out at 7.08%; in experiment [2], 6.98%; in experiment [3], 5.47%.

As to `Cc1noc(C)c1-c1ccc2c(Nc3cccc4c3-c3ccccc3C4=O)c(C(=O)NCc3ccccc3I)cnc2c1`, the inhibition in experiment [1] came to 3.15%; in experiment [2], 2.33%; in experiment [3], 6.11%.

`COc1cc(C(=O)N2CCC(CCN3CCC4(CC3)CN(S(C)(=O)=O)c3ccccc34)CC2Cc2ccc(Cl)c(Cl)c2)cc(OC)c1OC` (stereo not drawn): the inhibition came out at 3.23% in experiment [1], 4.25% in experiment [2] and 3.27% in experiment [3].

`COc1ccc(Nc2ncc3c(-c4cccc(NC(=O)Cc5ccc(F)cc5)c4)c[nH]c3n2)cc1OC`: the figures for the inhibition in experiment [1], in experiment [2] and in experiment [3] were 2.27%, 2.59% and 2.37%, respectively.

`O=C(/C=C/c1ccc(Cl)c(Cl)c1)NCCCCCN1CCCN(C(=O)Nc2cc(Cl)nc(Cl)c2)CC1`: the results for the inhibition in experiment [1], in experiment [2] and in experiment [3] were 5.11%, 6.64% and 5.94%, respectively.

With `Cc1nc(C)c(-c2ccc(Cl)cc2)c(O)c1I`, the figures for the inhibition in experiment [1], in experiment [2] and in experiment [3] were 4.26%, 2.05% and 2.3%, respectively.

`C#CCOc1ccccc1CN1CCC(N2CCc3cc(NC(=O)c4cc(C)on4)ccc32)C1` (stereo not drawn): the inhibition in experiment [1] worked out at 2.61%; in experiment [2], 1.64%; in experiment [3], 4.74%.

Take `CNC(=O)Cc1ccc(C(=O)Nc2cccc(-c3cccc(-c4nc5cc(C(F)(F)F)ccc5[nH]4)c3)c2)cc1`: the inhibition in experiment [1] is -0.26%; in experiment [2] it was 0.81%; in experiment [3] it was -0.97%.

Regarding `O=C(Nc1ccc2[nH]c(-c3ccccc3)nc2c1)c1cc(-c2ccc3c(c2)OCCO3)n[nH]1`, the inhibition in experiment [1] is 12.2%; in experiment [2] it was 11.6%; in experiment [3] it was 11.4%.

With `COc1ccc(CCN(C)CCOc2ccc(NC(=O)c3cccc4c(=O)c5cc(SC)ccc5[nH]c34)cc2)cc1OC`, the inhibition in experiment [1] stood at 9.29%; in experiment [2] it was 8.61%; in experiment [3], 6.56%.

In the case of `O=C(c1cc(OC(F)(F)F)ccc1O)N1CCN(c2ccccc2)CC1`, the inhibition in experiment [1] came to 5.08%; in experiment [2], 4.52%; in experiment [3], 7.06%.

For `O=C(NC1CCN(CCN2CCC(c3ccccc3C(F)(F)F)CC2)CC1)c1ccc(-c2ccc(Cl)cc2)cc1`, the values for the inhibition in experiment [1], in experiment [2] and in experiment [3] were 9.46%, 0.61% and 1.57%, respectively.

As to `CC(Oc1ccc(Cl)cc1)C(=O)NCCC1CCN(CCCCCNC(=O)/C=C/c2ccc(Cl)c(Cl)c2)CC1` (stereo not drawn), the inhibition was found to be 2.73% in experiment [1], 1.37% in experiment [2] and 0.04% in experiment [3].

For the compound `O=C(Nc1ccc(OC2CCN(Cc3ccc(F)cc3)CC2)c(Cl)c1)c1ccsc1`, the inhibition in experiment [1] is -1.74%; in experiment [2], 2.64%; in experiment [3], 1.51%.

As to `CC(CN)OCn1cnc2c(N)ncnc21` (stereo not drawn), the inhibition in experiment [1] was 0.4%; in experiment [2] it was 4.03%; in experiment [3], 4.83%.

`COc1c(C2CCN(CCCCNC(=O)c3ccc(-c4ccc(C(F)(F)F)cc4)c(C(=O)OC(C)C)c3)CC2)ccc2c1CCCC2`: the figures for the inhibition in experiment [1], in experiment [2] and in experiment [3] were 1.36%, 1.79% and 0.91%, respectively.

In the case of `O=C(NCc1ccc(F)cc1)c1ccc(N2CCN(c3ccncc3)CC2)cn1`, the values for the inhibition in experiment [1], in experiment [2] and in experiment [3] were 2.68%, -0.85% and 1.79%, respectively.

Consider `Cc1ccccc1C1CCN(C2CCC(NC(=O)/C=C/c3ccc(Cl)cc3)CC2)CC1` (stereo not drawn), for which the inhibition in experiment [1] came to 1.76%; in experiment [2], 2.6%; in experiment [3] it was 2.42%.

For the compound `N#Cc1ccc(N(CCOc2ccc(Cl)cc2)Cc2ccccc2C(F)(F)F)cc1C(F)(F)F`, the results for the inhibition in experiment [1], in experiment [2] and in experiment [3] were -1.04%, -1.88% and -1.54%, respectively.

Regarding `CC(=O)Nc1nc(C(=O)Nc2cccc(-c3ccc(-c4nc5ccccc5[nH]4)cc3)c2)cs1`, the inhibition in experiment [1] stood at 13%; in experiment [2] it was 11.8%; in experiment [3], 10.3%.

In the case of `CN(C)CCCc1cc(NC(=O)Nc2cccc(Cl)c2Cl)ccc1I`, the figures for the inhibition in experiment [1], in experiment [2] and in experiment [3] were 1.65%, 5.95% and 3.83%, respectively.

Turning to `Cc1cccc2nc(-c3ccc(-c4ccc(NC(=O)C5CCN(C)CC5)cc4)cc3)[nH]c12`, the inhibition in experiment [1] came to 3.08%; in experiment [2], 5.28%; in experiment [3], 1.38%.

Take `COc1cc2ncnc(Nc3ccc(Br)c(Cl)c3)c2cc1OC`: the inhibition was determined as 5.07% in experiment [1], 5.81% in experiment [2] and 3.09% in experiment [3].

Take `O=C(CCC1CCCCC1=O)c1ccccc1` (stereo not drawn): the results for the inhibition in experiment [1], in experiment [2] and in experiment [3] were 3.73%, 2.15% and 1.52%, respectively.

Take `CC(Oc1ccc(Cl)cc1)C(=O)N(C)C1CCN(CCCCCNC(=O)/C=C/c2ccc(Cl)c(Cl)c2)CC1` (stereo not drawn): the inhibition in experiment [1] was found to be 1.06%; in experiment [2], 3.1%; in experiment [3], 1.95%.

Regarding `Cc1nc(C)c(-c2ccc(Cl)cc2Cl)c(O)c1Br`, the inhibition in experiment [1] stood at 1.43%; in experiment [2], 0.95%; in experiment [3], 3.83%.

Turning to `O=c1cc(NCCCN(Cc2cc3c(Cl)cc(Cl)cc3[nH]2)Cc2cc3c(Cl)cc(Cl)cc3[nH]2)[nH]c2ccccc12`, the inhibition in experiment [1] stood at 9.06%; in experiment [2] it was 9.4%; in experiment [3] it was 7.31%.

As to `COc1cc2c(cc1C(F)(F)F)N(C(=O)Nc1cc(F)c(F)c(-c3cccnc3)c1)CC2`, the figures for the inhibition in experiment [1], in experiment [2] and in experiment [3] were 10.1%, 1.42% and -4.39%, respectively.

Consider `CC(C)NCc1cccc(-c2ccc(NC(=O)c3cccc(C#N)c3)cc2)c1`, for which the values for the inhibition in experiment [1], in experiment [2] and in experiment [3] were 0.25%, 0.74% and 2.32%, respectively.

On to `CC(=O)c1cc(N2CCOCC2)ccc1N`, for which the inhibition is 2.03% in experiment [1], 1.08% in experiment [2] and 2.38% in experiment [3].
